The text below walks through data of article PMC5540273 (PLoS ONE, 2017).

Several values for one entry are separate records, joined by “and”; a condition that tells them apart may be missing. Equal values may be shown once. Read-outs that look alike come from different tables or passages of the source.

One test relates to PRKCQ. Conditions: n = 1.
In a further test the test system is PRKD1. Conditions: concentration: 1 μM, replicates: in singlicate; n = 1.
For a further test, the system named is PRKD2. The following applies: n = 1.
A further test relates to PRKD3. Conditions: n = 1.
A further test has as its system PRKG1. The following applies: n = 1.
The subject of another test is PRKG2. The following applies: n = 1.
Another test relates to T1, PRKR.
T1 construct: gene EIF2AK2
The following applies: n = 1.

The next test deals with PRKX. Conditions: n = 1.
For another test, the system named is PRP4. The following applies: n = 1.
A further test has as its system T2, PYK2.
T2 construct: gene PTK2B
The following applies: n = 1.

For the next test, the system named is QSK. Conditions: n = 1.
Another test has as its system RAF1. Conditions: n = 1.
For a further test, the system named is RET. The following applies: n = 1.
A further test relates to RIOK1. The following applies: n = 1.
For a further test, the system named is RIOK2. The following applies: n = 1.
The subject of another test is RIOK3. The following applies: n = 1.
For the next test, the system named is RIPK1. The following applies: n = 1.
The next test relates to RIPK2. The following applies: n = 1.
The test system of the next test is RIPK4. Conditions: n = 1.
The test system of the next test is RIPK5. The following applies: concentration: 1 μM, replicates: in singlicate; n = 1.
Where [1] appears, read: concentration: 1 μM, replicates: in singlicate.
Where [2] appears, read: concentration: 1 μM,replicates: in singlicate, 1 µM.
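Note: KINOMEscan kinase panel screen.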

Take `CCn1c(-c2ccccn2)nc2cnccc21` [SB-736398]: the “%Inh” value with PRKCQ (setting [1]) is recorded as 14%; in the test with PRKD1 it was 0%; in the test on PRKD2 (setting [1]), 0%; with PRKD3 (setting [1]) it was 1%; in the test with PRKG1 (setting [1]), 0%; in the test on PRKG2 (setting [1]), 3%. Moreover, the “%Inh” value in the test with PRKR (setting [1]) is recorded as 0%; in the test on PRKX (setting [1]), 100%; in the test on PRP4 (setting [1]), 46%; with PYK2 (setting [1]), 9%; with QSK (setting [1]), 0%; in the test on RAF1 (setting [1]), 18%. For the same molecule, the “%Inh” value in the test on RET (setting [1]) is 24%; in the test on RIOK1 (setting [1]), 4%; with RIOK2 (setting [1]) it was 0%; with RIOK3 (setting [1]), 0%; with RIPK1 (setting [1]), 0%; with RIPK2 (setting [1]), 0%. For the same molecule, the entries for the “%Inh” value in the test on RIPK4 (setting [1]) and with RIPK5 were 15% and 0%, respectively.
As to `Cc1cccc(-c2cc(Nc3ccncc3)c3ccccc3n2)n1` [GSK223675], the “%Inh” value with PRKCQ (setting [1]) was 0%; in the test with PRKD1, 91.1%; with PRKD2 (setting [1]), 96%; in the test on PRKD3 (setting [1]), 100%; with PRKG1 (setting [1]) it was 0%; in the test on PRKG2 (setting [1]), 0%. Moreover, the “%Inh” value in the test with PRKR (setting [1]) worked out at 0%; in the test with PRKX (setting [1]) it was 16%; in the test with PRP4 (setting [1]) it was 19%; in the test with PYK2 (setting [1]), 14%; in the test with QSK (setting [1]) it was 0%; in the test with RAF1 (setting [1]) it was 6%. Also, the “%Inh” value in the test on RET (setting [1]) is on record as 0%; in the test on RIOK1 (setting [1]), 19%; in the test on RIOK2 (setting [1]) it was 0%; in the test with RIOK3 (setting [1]), 29%; in the test with RIPK1 (setting [1]), 0%; in the test on RIPK2 (setting [1]), 6%. Besides, the figures for the “%Inh” value in the test with RIPK4 (setting [1]) and with RIPK5 were 21% and 6%, respectively.
For `Cl.O=C(Nc1cccc(-c2nn3ncccc3c2-c2ccnc(Nc3cccnc3)n2)c1)c1c(F)cccc1F` [GSK312879], the “%Inh” value with PRKCQ (setting [1]) is on record as 25%; with PRKD1, 0%; in the test with PRKD2 (setting [1]), 0%; in the test with PRKD3 (setting [1]), 25%; in the test with PRKG1 (setting [1]) it was 16%; in the test with PRKG2 (setting [1]), 0%. Further, the “%Inh” value in the test on PRKR (setting [1]) worked out at 0%; with PRKX (setting [1]), 3%; in the test on PRP4 (setting [1]), 11%; in the test on PYK2 (setting [1]) it was 0%; in the test on QSK (setting [1]) it was 0%; in the test with RAF1 (setting [1]), 87%. Also, the “%Inh” value in the test on RET (setting [1]) is recorded as 31%; with RIOK1 (setting [1]), 31%; with RIOK2 (setting [1]), 11%; in the test on RIOK3 (setting [1]), 0%; with RIPK1 (setting [1]), 0%; with RIPK2 (setting [1]), 18%. Also, the “%Inh” value was 15% with RIPK4 (setting [1]) and 0% with RIPK5.
With `Cc1nnc(-c2ccc3occ(-c4ccc(S(C)=O)cc4)c3c2)[nH]1` (centres unmarked), the “%Inh” value with PRKCQ (setting [1]) amounted to 0%; in the test with PRKD1, 0%; with PRKD2 (setting [1]), 4%; in the test with PRKD3 (setting [1]), 0%; with PRKG1 (setting [1]), 0%; in the test on PRKG2 (setting [1]), 0%. The “%Inh” value in the test on PRKR (setting [1]) came out at 0%; in the test with PRKX (setting [1]) it was 51%; in the test on PRP4 (setting [1]), 10%; with PYK2 (setting [1]), 26%; in the test on QSK (setting [1]), 3%; with RAF1 (setting [1]) it was 4%. Moreover, the “%Inh” value with RET (setting [1]) is reported as 31%; in the test on RIOK1 (setting [1]), 13%; with RIOK2 (setting [1]), 31%; in the test on RIOK3 (setting [1]) it was 0%; with RIPK1 (setting [1]), 100%; with RIPK2 (setting [1]), 13%. Besides, the “%Inh” value in the test on RIPK4 (setting [1]) and in the test with RIPK5 was 0% throughout.
`CSc1nn2c(=O)cc(N3CCOCC3)nc2n1Cc1cccc(C(F)(F)F)c1C` [GSK2363608]: the “%Inh” value in the test with PRKCQ (setting [2]) was 0% and 66%; in the test with PRKD1, 0%; with PRKD2 (setting [2]), 7% and 4%; in the test with PRKD3 (setting [2]), 21% and 0%; with PRKG1 (setting [2]), 39% and 1%; in the test with PRKG2 (setting [2]), 16% and 0%. Besides, the “%Inh” value with PRKR (setting [2]) is 5% and 0%; in the test on PRKX (setting [2]), 36% and 0%; in the test on PRP4 (setting [2]), 32% and 12%; in the test on PYK2 (setting [2]), 0% and 17%; in the test with QSK (setting [2]), 55% and 8%; with RAF1 (setting [2]), 14% and 11%. Moreover, the “%Inh” value in the test with RET (setting [2]) is 19% and 56%; in the test with RIOK1 (setting [2]) it was 37% and 10%; in the test on RIOK2 (setting [2]) it was 19% and 5%; in the test on RIOK3 (setting [2]), 39% and 0%; with RIPK1 (setting [2]), 26% and 0%; with RIPK2 (setting [2]), 0% and 14%. Moreover, the “%Inh” value is 22% and 13% with RIPK4 (setting [2]); 0% in the test with RIPK5.
Take `Cc1cc(NCC(c2ccccc2)c2ccccc2)nc(NCc2ccc(C(F)(F)F)cc2)n1` [GW497681]: the “%Inh” value in the test with PRKCQ (setting [1]) was found to be 0%; in the test with PRKD1 it was 0%; in the test on PRKD2 (setting [1]), 6%; in the test with PRKD3 (setting [1]), 0%; in the test on PRKG1 (setting [1]), 0%; in the test with PRKG2 (setting [1]), 0%. In addition, the “%Inh” value with PRKR (setting [1]) was found to be 0%; with PRKX (setting [1]), 6%; with PRP4 (setting [1]), 29%; in the test with PYK2 (setting [1]), 6%; in the test with QSK (setting [1]), 0%; with RAF1 (setting [1]) it was 18%. Besides, the “%Inh” value in the test on RET (setting [1]) was found to be 0%; in the test with RIOK1 (setting [1]) it was 22%; in the test with RIOK2 (setting [1]) it was 0%; in the test with RIOK3 (setting [1]), 9%; with RIPK1 (setting [1]) it was 0%; in the test on RIPK2 (setting [1]), 9%. The “%Inh” value in the test on RIPK4 (setting [1]) and with RIPK5 was 0% each time.
For `Cl.Oc1ccc(-c2nc(-c3ccccc3)[nH]c2-c2ccncc2)cc1` [SB-428218], the “%Inh” value in the test on PRKCQ (setting [1]) was found to be 0%; with PRKD1, 0%; with PRKD2 (setting [1]), 9%; with PRKD3 (setting [1]) it was 0%; in the test with PRKG1 (setting [1]), 12%; in the test on PRKG2 (setting [1]), 0%. In addition, the “%Inh” value came out at 0% in the test with PRKR (setting [1]); 0% with PRKX (setting [1]); 57% with PRP4 (setting [1]); 0% in the test with PYK2 (setting [1]); 0% in the test with QSK (setting [1]); 61% with RAF1 (setting [1]). For the same molecule, the “%Inh” value in the test with RET (setting [1]) was found to be 26%; with RIOK1 (setting [1]), 0%; in the test on RIOK2 (setting [1]) it was 0%; in the test with RIOK3 (setting [1]), 0%; in the test with RIPK1 (setting [1]), 0%; with RIPK2 (setting [1]), 22%. In addition, the “%Inh” value in the test with RIPK4 (setting [1]) was 14%; with RIPK5, 0%.
